Hit rate of the full screen: of about 39,000 compounds, about 3,300 (8.5%) were called active. The list comes from a sample in which actives are over-represented; it also holds similar structures and randomly drawn compounds.

The subject of the assay is HepG2. The assay can be described thus: cytotoxicity call (relative viability < 0.9). As to conditions: 10 µM.
Regarding `C[C@H]1CN([C@@H](C)CO)C(=O)c2cccc(NC(=O)Nc3ccc(C(F)(F)F)cc3)c2O[C@H]1CN(C)C(=O)NC1CCCCC1`, the cytotoxicity call was “inactive”.
Then `Cc1noc(C)c1S(=O)(=O)Nc1ccc2c(c1)CC(=O)N([C@@H](C)CO)C[C@H](C)[C@H](CN(C)Cc1ccc3c(c1)OCO3)O2`, with “inactive”; and `CO[C@H]1O[C@H](COS(=O)(=O)O)[C@@H](O[C@@H]2O[C@@H](C(=O)O)[C@@H](OC)[C@H](O)[C@H]2OS(=O)(=O)O)[C@H](O)[C@H]1NS(=O)(=O)O`, with “inactive”.
Then `C[C@@H]1CCCCO[C@@H](CN(C)C(=O)c2ccccc2)[C@H](C)CN([C@@H](C)CO)C(=O)c2cc(NS(=O)(=O)c3ccc(Cl)cc3)ccc2O1`, with “inactive”.
As to `C[C@H](CO)N1C[C@H](C)[C@H](CN(C)S(=O)(=O)c2cccs2)Oc2c(NC(=O)c3ccncc3)cccc2C1=O`, the cytotoxicity call was “inactive”.
With `COCC(=O)N1CC[C@]2(CC1)CN(Cc1cccc(c1)OC)[C@@H](CO)c1c2c2ccc(cc2n1C)OC`, the cytotoxicity call is “inactive”.
Next, `C[C@@H]1CCCCO[C@H](CN(C)S(=O)(=O)c2ccccc2)[C@@H](C)CN([C@H](C)CO)C(=O)c2cc(NC(=O)c3ccccc3)ccc2O1`: “inactive”; `C[C@@H]1CCCCO[C@H](CN(C)C(=O)Nc2ccc(C(F)(F)F)cc2)[C@H](C)CN([C@H](C)CO)C(=O)c2cc(NC(=O)Nc3ccc(F)cc3)ccc2O1`: “inactive”.
For the molecule `COc1ccc([C@@H]([C@H](Cc2ccccc2)OC(C)=O)N2C[C@H]3[C@@H]([C@@H](O)c4ccccc4)ON(C)[C@H]3[C@@H]2Cc2ccccc2)cc1`, the cytotoxicity call is “active”.
On to `CC(C)NC(=O)N(C)C[C@H]1OCCCC[C@@H](C)Oc2ccc(NC(=O)Nc3ccc(C(F)(F)F)cc3)cc2C(=O)N([C@H](C)CO)C[C@@H]1C`, for which the cytotoxicity call was “inactive”.
As for `COc1cccc(S(=O)(=O)N(C)C[C@@H]2OCc3cnnn3CCCC(=O)N([C@@H](C)CO)C[C@@H]2C)c1`, the cytotoxicity call was “inactive”.
Next, `Cc1nc(N)c(C(=O)O)nc1C`: “inactive”; `C[C@@H]1CN([C@@H](C)CO)C(=O)c2cc(NC(=O)NC3CCCCC3)ccc2O[C@@H](C)CCCCO[C@H]1CN(C)CC1CCCCC1`: “active”; `CCc1c(C(=O)OC)nnn1-c1nonc1N`: “inactive”.
Next, `CO[C@H]1CN(C)C(=O)c2cc(NC(=O)NC3CCCCC3)ccc2OC[C@@H](C)N(CCc2ccccc2)C[C@@H]1C`: “inactive”.
Regarding `C[C@H]1CN([C@@H](C)CO)C(=O)c2cc(NC(=O)Nc3ccc4c(c3)OCO4)ccc2O[C@@H]1CN(C)C(=O)Nc1cccc2ccccc12`, the cytotoxicity call is “inactive”.
Then `COc1ccc(CN(C)C[C@H]2OCCCC[C@@H](C)Oc3ccc(NC(=O)c4ccccc4)cc3C(=O)N([C@@H](C)CO)C[C@H]2C)cc1`, with “inactive”; and `O=C(C[C@H]1CC[C@@H](NS(=O)(=O)c2ccccc2F)[C@H](CO)O1)NCCCN1CCOCC1`, with “inactive”.
Next, `CC(C)NC(=O)N(C)C[C@@H]1Oc2ccc(NC(=O)CCCN(C)C)cc2C(=O)N([C@@H](C)CO)C[C@@H]1C`: “inactive”; `Cc1noc(C)c1S(=O)(=O)N(C)C[C@H]1Oc2ccc(NS(C)(=O)=O)cc2C(=O)N([C@H](C)CO)C[C@H]1C`: “inactive”.
Next, `N[C@@H](CCO)c1cccc(Cl)c1`: “inactive”.
As for `COc1cccc(S(=O)(=O)Nc2ccc3c(c2)[C@H]2C[C@H](CC(=O)NCc4ccccc4F)O[C@@H](CO)[C@H]2O3)c1`, the cytotoxicity call was “inactive”.
In the case of `CC(C)(C)OC(=O)CC[C@@]12N=C(c3ccc(OCCCO)cc3)O[C@@H]1c1ccccc1CN(Cc1ccccc1)C2=O`, the cytotoxicity call was “active”.
Regarding `Cc1ccc(S(=O)(=O)Nc2ccc3c(c2)C(=O)N([C@@H](C)CO)C[C@H](C)[C@H](CN(C)Cc2ccc4c(c2)OCO4)OCCCC[C@@H](C)O3)cc1`, the cytotoxicity call is “inactive”.
Then `C[C@H]1CCCCO[C@@H](CN(C)Cc2ccc(C(F)(F)F)cc2)[C@@H](C)CN([C@@H](C)CO)C(=O)c2cc(NS(=O)(=O)c3ccccc3)ccc2O1`, with “inactive”.
Then `O=C(C[C@H]1CC[C@H]2[C@@H](COC[C@H](O)CN2Cc2ccccc2F)O1)N[C@H]1CCN(Cc2ccccc2)C1`, with “inactive”; and `O=C(N[C@@H]1CC=CC[C@H](CC(=O)N(CCO)Cc2ccccc2)C(=O)NCC(c2ccccc2)OC1=O)OCC1c2ccccc2-c2ccccc21` (stereo not given in full), with “inactive”; and `O=C1NC(=O)[C@H]2[C@@H]1[C@H](c1ccccc1)N1[C@@H]3C(=O)NC(=O)[C@@H]3[C@H](c3ccccc3)N21`, with “inactive”.
Turning to `Cc1ccc(S(=O)(=O)N(C)C[C@@H]2Oc3ncc(Br)cc3C(=O)N([C@H](C)CO)C[C@@H]2C)cc1`, the cytotoxicity call was “inactive”.
Next, `COc1cccc(S(=O)(=O)Nc2ccc3c(c2)[C@H]2C[C@H](CC(=O)NC4CCCCC4)O[C@@H](CO)[C@H]2O3)c1`: “inactive”; `N[C@@H](Cc1ccc(O)c(O)c1)C(=O)O`: “inactive”; `C[C@H]1CCCCO[C@@H](CN(C)C(=O)Nc2ccc(F)cc2)[C@@H](C)CN([C@@H](C)CO)C(=O)c2cc(NS(=O)(=O)c3ccc(Cl)cc3)ccc2O1`: “inactive”.
In the case of `COc1ccc(CN(C)C[C@H]2OCCCC[C@@H](C)Oc3ccc(NC(=O)Nc4ccccc4)cc3C(=O)N([C@H](C)CO)C[C@H]2C)cc1`, the cytotoxicity call was “active”.
Then `COc1cc(OC)c2c(c1Cl)OC1(C2=O)C(O)=CC(=O)CC1C` (stereo not given), with “inactive”; and `C[C@@H]1CN([C@@H](C)CO)C(=O)Cc2cc(NC(=O)Nc3ccc4c(c3)OCO4)ccc2O[C@H]1CN(C)S(C)(=O)=O`, with “inactive”; and `C[C@H]1CN([C@@H](C)CO)C(=O)Cc2cc(NC(=O)Nc3ccccc3)ccc2O[C@@H]1CN(C)Cc1ccc(Oc2ccccc2)cc1`, with “active”.
Next, `O=C(C[C@@H]1CC=CCC[C@H](Cc2ccc(F)cc2)C(=O)OC[C@H](Cc2c[nH]c3ccccc23)NC1=O)N[C@@H](CO)Cc1ccccc1`: “inactive”; `CN(C)Cc1cn(CC[C@@H]2CC[C@H](NS(=O)(=O)c3ccccc3)[C@H](CO)O2)nn1`: “inactive”; `C[C@H](CO)N1C[C@H](C)[C@@H](CN(C)Cc2ccc(C(=O)Nc3ccccc3N)cc2)Oc2ccc(NC(=O)Nc3ccc(C(F)(F)F)cc3)cc2C1=O`: “inactive”.
Next, `Cc1noc(C)c1NC(=O)Nc1ccc2c(c1)C(=O)N([C@H](C)CO)C[C@H](C)[C@@H](CN(C)S(C)(=O)=O)O2`: “inactive”; `COc1ccc(NC(=O)Nc2ccc3c(c2)CC(=O)N([C@H](C)CO)C[C@@H](C)[C@@H](CN(C)Cc2ccc(Oc4ccccc4)cc2)O3)cc1`: “active”; `C[C@H]1CN([C@@H](C)CO)C(=O)c2cc(NC(=O)CCCN(C)C)ccc2O[C@@H]1CN(C)C(=O)Nc1ccc2c(c1)OCO2`: “inactive”.
`C[C@@H]1CCCCO[C@@H](CN(C)C(=O)NC2CCCCC2)[C@H](C)CN([C@@H](C)CO)C(=O)c2cc(NC(=O)Nc3ccc(C(F)(F)F)cc3)ccc2O1`: the cytotoxicity call was “inactive”.
Next, `C[C@H](CO)N1C[C@H](C)[C@@H](CN(C)S(=O)(=O)c2ccc(F)cc2)OCCCC[C@H](C)Oc2ccc(NC(=O)Nc3ccc4c(c3)OCO4)cc2C1=O`: “inactive”; `CCC(C)n1ncn(-c2ccc(N3CCN(c4ccc(OCC5COC(Cn6cncn6)(c6ccc(Cl)cc6Cl)O5)cc4)CC3)cc2)c1=O.Cl.Cl` (stereo not given): “active”; `COc1ccc(S(=O)(=O)Nc2ccc3c(c2)C(=O)N([C@@H](C)CO)C[C@H](C)[C@H](CN(C)Cc2ccc(C(F)(F)F)cc2)OCCCC[C@H](C)O3)cc1`: “active”.
Next, `C[C@H](CO)N1C[C@H](C)[C@H](CN(C)Cc2ccc3c(c2)OCO3)Oc2ccc(NC(=O)Nc3ccc(C(F)(F)F)cc3)cc2C1=O`: “active”; `Cc1ccc(S(=O)(=O)N(C)C[C@H]2OCCCC[C@@H](C)Oc3ccc(NC(=O)Nc4c(C)noc4C)cc3C(=O)N([C@H](C)CO)C[C@@H]2C)cc1`: “inactive”.
Next, `C=CC[C@H](CC(=O)N[C@@H](CO)Cc1ccccc1)C(=O)N[C@@H](COC(=O)[C@@H](CC=C)Cc1ccc(F)cc1)Cc1c[nH]c2ccccc12`: “inactive”; `C[C@@H]1CCCCO[C@H](CN(C)C(=O)Nc2ccc(C(F)(F)F)cc2)[C@H](C)CN([C@@H](C)CO)C(=O)c2cc(NC(=O)c3ccccc3)ccc2O1`: “inactive”.
As to `C[C@@H]1CCCCO[C@H](CN(C)Cc2ccncc2)[C@H](C)CN([C@@H](C)CO)C(=O)c2cc(NC(=O)CCC(F)(F)F)ccc2O1`, the cytotoxicity call is “inactive”.
Next, `OCc1cccnc1`: “inactive”; `NCc1ccc(S(=O)(=O)N2CCOCC2)cc1`: “inactive”; `C[C@H](CO)N1C[C@H](C)[C@@H](CN(C)Cc2ccc(Oc3ccccc3)cc2)Oc2ccc(NS(=O)(=O)c3ccccc3)cc2C1=O`: “inactive”.
Next, `CNC(=NC#N)NCCSCc1nc[nH]c1C`: “inactive”; `Cc1ccc(S(=O)(=O)Nc2ccc3c(c2)C(=O)N([C@@H](C)CO)C[C@@H](C)[C@@H](CN(C)Cc2ccc(C(F)(F)F)cc2)OCCCC[C@@H](C)O3)cc1`: “active”; `COc1ccc(S(=O)(=O)Nc2ccc3c(c2)CC(=O)N([C@H](C)CO)C[C@@H](C)[C@H](CN(C)Cc2ccc(Oc4ccccc4)cc2)O3)cc1`: “active”.
Next, `C[C@@H]1CCCCO[C@H](CN(C)Cc2ccc(C(=O)O)cc2)[C@@H](C)CN([C@H](C)CO)C(=O)c2cc(NC(=O)C3CCCCC3)ccc2O1`: “inactive”.
As to `CC(C)NC(=O)Nc1ccc2c(c1)C(=O)N([C@@H](C)CO)C[C@H](C)[C@H](CN(C)S(=O)(=O)c1ccc(F)cc1)O2`, the cytotoxicity call is “inactive”.
Next, `CC(=O)N[C@@H](Cc1ccccc1)C(=O)NN`: “inactive”; `CC(C)CC#Cc1ccc2c(c1)O[C@H](CN(C)C(=O)Cc1ccccn1)[C@@H](C)CN([C@@H](C)CO)S2(=O)=O`: “inactive”.
Then `C[C@H]1CN([C@@H](C)CO)C(=O)c2ccccc2-c2ccccc2CO[C@H]1CN(C)C(=O)Nc1cccc(F)c1`, with “inactive”; and `COc1ccc(S(=O)(=O)Nc2ccc3c(c2)C(=O)N([C@@H](C)CO)C[C@H](C)[C@H](CN(C)C(=O)Nc2ccc(C(F)(F)F)cc2)OCCCC[C@@H](C)O3)cc1`, with “inactive”.
Next, `C[C@@H]1CN([C@@H](C)CO)C(=O)CCCn2cc(nn2)CO[C@@H]1CN(C)S(=O)(=O)c1ccc(-n2cccn2)cc1`: “inactive”; `Cc1ccccc1S(=O)(=O)N1C[C@H](O)COC[C@@H]2O[C@@H](CC(=O)NCCc3ccccc3)CC[C@H]21`: “inactive”.

These data come from the antibiotic and cytotoxicity screens of Wong et al. (2023).
